In PMC5540273 (PLoS ONE, 2017):

system: VRK2; details: concentration: 1 μM, replicates: in singlicate; n = 1
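Note: KINOMEscan kinase panel screen.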

Compound | %Inh [%]
Cl.NC(=O)c1cccc(Nc2nccc(Nc3ccc(Oc4cccc(Cl)c4)c(Cl)c3)n2)c1 [GW659008] | 0
COc1ccccc1CNC(=O)c1cc(C(=O)c2ccccc2C)c[nH]1 [GSK364507] | 0
COc1cc2ncnc(Nc3ccc4nc(-c5ccccc5)[nH]c4c3)c2cc1OC.Cl [GW282450] | 0
NC(=O)c1nnc2ccccc2c1N | 4
CN1C(=O)C(Nc2ccc(Cl)c(C(=O)O)c2)=C(c2ccc(Cl)cc2)C1=O [SB-404290] | 0
Cc1cccc(-c2cc(Nc3ccncc3)c3ccccc3n2)n1 [GSK223675] | 0
Cc1ccc(NC(=O)Nc2cc(C(C)(C)C)nn2-c2ccccc2)cc1 [GSK1014915] | 0
Cn1ccc2ncnc(Oc3ccc(Nc4nc5ccccc5[nH]4)cc3)c21 | 0
CCn1c(-c2cccnc2O)nc2cnccc21 [SB-736715] | 77
COc1ccc(C2=C(Nc3cccc(C(=O)O)c3)C(=O)NC2=O)cc1 [SB-390765] | 0
Fc1cc(Cl)ccc1Nc1ccnc2cc(I)ccc12 [GW551191] | 0
CS(=O)(=O)c1ccc(-c2c(-c3ncn[nH]3)sc(N3CCOCC3)c2C#N)cc1 | 0
Cn1ccc2ncnc(Oc3ccc(NC(=O)Nc4ccccc4)cc3)c21 | 0
Cc1cccc(-c2nc(Nc3ccc4[nH]ncc4c3)c3ccccc3n2)n1 [GW857175] | 0
CC1=C(C(=O)Nc2cc3cn[nH]c3cc2F)C(c2ccc(C(F)(F)F)cc2)CC(=O)N1 (stereo not shown) [GSK429286] | 0
Cc1cccc(-c2nc(C)cc(Nc3ccncc3)n2)n1 [GSK257997] | 0
Fc1cccc(COc2nnc(-c3ccc4c(c3)CCO4)o2)c1 | 0
COc1ccc(CNC(=O)NC2CCN(c3ccnc(Nc4cc(OC)c(OC)c(OC)c4)n3)C2)cc1 (stereo not shown) [GSK1379748] | 14
O=C(Nc1n[nH]c2nc(-c3nccs3)c(Br)cc12)C1CCCC1 [SB-742609] | 34
Cc1csc(-c2nc(Nc3ccncc3)c3ccccc3n2)n1 [GW869640] | 20
O=C(Nc1n[nH]c2nc(-c3nccs3)c(Br)cc12)C1CC1 [SB-742251] | 0

system: WEE1; details: concentration: 1 μM, replicates: in singlicate; n = 1

Compound | %Inh [%]
Nc1ncnc2[nH]c(-c3ccccc3)nc12 [AH5015] | 0
Cc1cc(-c2ccc3c(c2)CC[C@@H](N[C@@H](C)c2ccccc2)C3)cnc1N.Cl [GW412617] | 18
Cc1ccc(-c2cc(-c3c[nH]nc3-c3ccccn3)ccn2)cc1 [GW684088] | 1
O=C(Nc1n[nH]c2cc(-c3cccc(F)c3F)ccc12)C1CC1 [SB-733894] | 0
O=C(Nc1ccc2c(c1)OCO2)NC1CCN(c2ccnc(Nc3ccc(F)cc3)n2)C1 (stereo not shown) [GSK1379724] | 11
O=c1cc(N2CCOCC2)nc2n(Cc3cccc(Cl)c3Cl)ccn12 [GSK2286295] | 3
COc1cccc(NC(=O)NC2CCN(c3ccnc(Nc4ccc(F)cc4)n3)C2)c1 (stereo not shown) [GSK1379721] | 6
CN(C)CCN(C)C(=O)c1cc(-c2ccncc2)c(-c2ccc(Cl)c(O)c2)o1.Cl.Cl [SB-710397] | 0
CC(C)(C)c1ccc(C(=O)Nc2cn3cc(Cl)ccc3n2)cc1 | 0
COc1cc2nccc(Nc3ccc(NC(=O)c4ccc(C)cc4)c(O)c3)c2cc1OC.Cl [GW440132] | 2
O=C1NC(=O)C(N2CCc3ccccc32)=C1c1ccccc1Cl [SB-373598] | 6
COc1cc2ncn(-c3cc(OCC4CCCO4)c(C(N)=O)s3)c2cc1OC (stereo not shown) [GSK204607] | 9
COc1cc(Nc2nccc(N3CCC(NC(=O)Nc4cc(C)ccc4C)C3)n2)cc(OC)c1OC (stereo not shown) [GSK1379762] | 32
Cl.NC(=O)c1cccc(Nc2nccc(Nc3ccc(Oc4cccc(Cl)c4)c(Cl)c3)n2)c1 [GW659008] | 0
COc1ccccc1CNC(=O)c1cc(C(=O)c2ccccc2C)c[nH]1 [GSK364507] | 9
COc1cc2ncnc(Nc3ccc4nc(-c5ccccc5)[nH]c4c3)c2cc1OC.Cl [GW282450] | 0
NC(=O)c1nnc2ccccc2c1N | 9

Compound | %Inh [%]
CN1C(=O)C(Nc2ccc(Cl)c(C(=O)O)c2)=C(c2ccc(Cl)cc2)C1=O [SB-404290] | 0
Cc1cccc(-c2cc(Nc3ccncc3)c3ccccc3n2)n1 [GSK223675] | 20
Cc1ccc(NC(=O)Nc2cc(C(C)(C)C)nn2-c2ccccc2)cc1 [GSK1014915] | 0
Cn1ccc2ncnc(Oc3ccc(Nc4nc5ccccc5[nH]4)cc3)c21 | 0
CCn1c(-c2cccnc2O)nc2cnccc21 [SB-736715] | 0
COc1ccc(C2=C(Nc3cccc(C(=O)O)c3)C(=O)NC2=O)cc1 [SB-390765] | 0
Fc1cc(Cl)ccc1Nc1ccnc2cc(I)ccc12 [GW551191] | 8
CS(=O)(=O)c1ccc(-c2c(-c3ncn[nH]3)sc(N3CCOCC3)c2C#N)cc1 | 0
Cn1ccc2ncnc(Oc3ccc(NC(=O)Nc4ccccc4)cc3)c21 | 0
Cc1cccc(-c2nc(Nc3ccc4[nH]ncc4c3)c3ccccc3n2)n1 [GW857175] | 4
CC1=C(C(=O)Nc2cc3cn[nH]c3cc2F)C(c2ccc(C(F)(F)F)cc2)CC(=O)N1 (stereo not shown) [GSK429286] | 12
Cc1cccc(-c2nc(C)cc(Nc3ccncc3)n2)n1 [GSK257997] | 9
Fc1cccc(COc2nnc(-c3ccc4c(c3)CCO4)o2)c1 | 0
COc1ccc(CNC(=O)NC2CCN(c3ccnc(Nc4cc(OC)c(OC)c(OC)c4)n3)C2)cc1 (stereo not shown) [GSK1379748] | 5
O=C(Nc1n[nH]c2nc(-c3nccs3)c(Br)cc12)C1CCCC1 [SB-742609] | 0
Cc1csc(-c2nc(Nc3ccncc3)c3ccccc3n2)n1 [GW869640] | 1
O=C(Nc1n[nH]c2nc(-c3nccs3)c(Br)cc12)C1CC1 [SB-742251] | 16
